Reference: PubChem BioAssay (NCI)
Compounds without any hit were thinned out: in the full panel of roughly 83,000, 20% have a hit.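 Plates (96-well) were seeded with cells, treated with compound at one concentration, and incubated for 48 hours before percent growth was determined.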 The source made the active and inactive calls. The calls were made as follows: active = growth percent below 10; inactive = the rest.

Assays:
Experiment in all cases: NCI-60 one-dose screen, 48 h (100 = growth as untreated, 0 = no growth, -100 = all killed)
Settings in all cases: 10 µM
HCT-15 colon = system: HCT-15 colon
HT29 colon = system: HT29 colon
SNB-75 CNS = system: SNB-75 CNS
SNB-19 CNS = system: SNB-19 CNS
U251 CNS = system: U251 CNS
PC-3 prostate = system: PC-3 prostate
SK-MEL-5 melanoma = system: SK-MEL-5 melanoma
UACC-62 melanoma = system: UACC-62 melanoma
LOX IMVI melanoma = system: LOX IMVI melanoma
SK-MEL-28 melanoma = system: SK-MEL-28 melanoma

Measured: growth

Cc1ccc2nc(-c3ccc(OCC(=O)N=Nc4c(O)[nH]c5ccccc45)cc3)[nH]c2c1
inactive: HCT-15 colon 86.3% | HT29 colon 41.2% | SNB-75 CNS 109% | SNB-19 CNS 50% | SK-MEL-5 melanoma 94.3% | UACC-62 melanoma 96.5% | LOX IMVI melanoma 39% | SK-MEL-28 melanoma 102%
active: U251 CNS 6.05% | PC-3 prostate 7.33%

CS(=O)(=O)Nc1ccc([N+](=O)[O-])cc1Oc1ccccc1
inactive: HCT-15 colon 104% | HT29 colon 99.9% | SNB-75 CNS 110% | SNB-19 CNS 104% | U251 CNS 90.4% | PC-3 prostate 95.4% | SK-MEL-5 melanoma 84.2% | UACC-62 melanoma 89.8% | LOX IMVI melanoma 88.2% | SK-MEL-28 melanoma 118%

C=CCNCCCN1C(=O)c2ccc3c4c(ccc(c24)C1=O)C(=O)N(CCCNCC=C)C3=O
active: HCT-15 colon -72.4% | HT29 colon -17.1% | SNB-75 CNS -98.2% | SNB-19 CNS -91.2% | U251 CNS -73.9% | PC-3 prostate -15.5% | SK-MEL-5 melanoma -99.3% | UACC-62 melanoma -80.4% | LOX IMVI melanoma -77.5% | SK-MEL-28 melanoma -76.3%

O=C(N/N=C/c1ccccc1O)c1ccccc1
inactive: HCT-15 colon 23.9% | HT29 colon 45.5% | SNB-75 CNS 56.6% | SNB-19 CNS 56% | U251 CNS 27.6% | PC-3 prostate 37.8% | SK-MEL-5 melanoma 13.3% | UACC-62 melanoma 13.8% | SK-MEL-28 melanoma 73.5%
active: LOX IMVI melanoma 5.3%

Cc1ccc(C)c(S(=O)(=O)NC2c3ccccc3Oc3ccccc32)c1
inactive: HCT-15 colon 94% | HT29 colon 88.8% | SNB-75 CNS 91% | SNB-19 CNS 102% | U251 CNS 92.1% | PC-3 prostate 89% | SK-MEL-5 melanoma 101% | UACC-62 melanoma 95.1% | LOX IMVI melanoma 94.1% | SK-MEL-28 melanoma 106%

C#CCNCCCN1C(=O)c2ccc3c4c(ccc(c24)C1=O)C(=O)N(CCCNCC#C)C3=O
active: HCT-15 colon -82.3% | HT29 colon -8.76% | SNB-75 CNS -98.7% | SNB-19 CNS -88.6% | U251 CNS -76.6% | PC-3 prostate -28% | SK-MEL-5 melanoma -98.7% | UACC-62 melanoma -75.8% | LOX IMVI melanoma -94.4% | SK-MEL-28 melanoma -81.8%

COc1ccc2c(=O)cc(C(Cl)(Cl)Cl)oc2c1
active: HCT-15 colon 5.59% | HT29 colon -41.8% | SNB-75 CNS -78.3% | SNB-19 CNS 1.99% | U251 CNS -0.183% | PC-3 prostate -37% | SK-MEL-5 melanoma -91.9% | UACC-62 melanoma -73.2% | LOX IMVI melanoma -15.5% | SK-MEL-28 melanoma -82.7%

CCc1ccc(-c2nnc(COc3ccc(-c4nc5ccccc5[nH]4)cc3OC)o2)cc1
active: SNB-75 CNS -27.1%
inactive: HCT-15 colon 52.9% | HT29 colon 61.7% | SNB-19 CNS 84.3% | U251 CNS 23.3% | PC-3 prostate 54.9% | SK-MEL-5 melanoma 80.2% | UACC-62 melanoma 91% | LOX IMVI melanoma 24.5% | SK-MEL-28 melanoma 93.5%

COc1ccc(C2C=C(c3ccc(Cl)cc3)N=C3SC=CN32)c(Br)c1 (stereo not given)
inactive: HCT-15 colon 74% | HT29 colon 65.2% | SNB-75 CNS 63.6% | SNB-19 CNS 66.9% | U251 CNS 70.2% | PC-3 prostate 45.2% | SK-MEL-5 melanoma 88.6% | UACC-62 melanoma 75.2% | LOX IMVI melanoma 71.2% | SK-MEL-28 melanoma 63.5%

COc1ccc(S(=O)(=O)Nc2ccc(OCc3nnc(-c4ccc(Cl)cc4)o3)c(F)c2)cc1
inactive: HCT-15 colon 65.5% | HT29 colon 83.7% | SNB-75 CNS 67.1% | SNB-19 CNS 65.8% | U251 CNS 68.4% | PC-3 prostate 52.3% | SK-MEL-5 melanoma 15.7% | UACC-62 melanoma 42.4% | LOX IMVI melanoma 52.7% | SK-MEL-28 melanoma 83.8%

C[n+]1c(/C=C/c2c[nH]c3ccccc23)ccc2ccccc21
inactive: HCT-15 colon 90.7% | HT29 colon 49.2% | SNB-75 CNS 90.9% | SNB-19 CNS 68.4% | U251 CNS 69.9% | PC-3 prostate 52.1% | SK-MEL-5 melanoma 59.2% | UACC-62 melanoma 54.2% | LOX IMVI melanoma 60.5% | SK-MEL-28 melanoma 84.8%

CCOC(=O)[C@@H](Cc1ccccc1)NC(=O)c1[nH]c2ccc(Cl)cc2c(=O)c1C
inactive: HCT-15 colon 40.7% | HT29 colon 91.7% | SNB-75 CNS 95.9% | SNB-19 CNS 94.3% | U251 CNS 71.7% | PC-3 prostate 80.7% | SK-MEL-5 melanoma 81.6% | UACC-62 melanoma 86.6% | LOX IMVI melanoma 95.8% | SK-MEL-28 melanoma 104%

COc1cc(C2C(C#N)=C(c3c[nH]c4ccccc34)Nc3nc(N)[nH]c(=O)c32)cc(OC)c1OC (stereo not given)
inactive: HCT-15 colon 105% | HT29 colon 107% | SNB-75 CNS 80% | SNB-19 CNS 66.5% | U251 CNS 73.6% | PC-3 prostate 62.8% | SK-MEL-5 melanoma 67.4% | UACC-62 melanoma 84.2% | LOX IMVI melanoma 52% | SK-MEL-28 melanoma 56.2%

CC(=O)OCC(COC(C)=O)(COC(C)=O)COC(C)=O
inactive: HCT-15 colon 102% | HT29 colon 102% | SNB-75 CNS 105% | SNB-19 CNS 104% | U251 CNS 103% | PC-3 prostate 102% | SK-MEL-5 melanoma 93% | UACC-62 melanoma 103% | LOX IMVI melanoma 98.1% | SK-MEL-28 melanoma 121%

CCCc1c(CC)c(=N)c2ccccc2n1C
inactive: HCT-15 colon 10.7% | SNB-75 CNS 73.4% | SNB-19 CNS 95.1% | U251 CNS 43.2% | PC-3 prostate 67.4% | SK-MEL-5 melanoma 19.2%
active: HT29 colon 4.71% | UACC-62 melanoma -3.76% | LOX IMVI melanoma 1.08% | SK-MEL-28 melanoma -80.8%

CN(C)Cc1cccs1
inactive: HCT-15 colon 106% | HT29 colon 104% | SNB-75 CNS 93.9% | SNB-19 CNS 98.9% | U251 CNS 95.9% | PC-3 prostate 70.3% | SK-MEL-5 melanoma 90% | UACC-62 melanoma 95.4% | LOX IMVI melanoma 93.1% | SK-MEL-28 melanoma 102%

Cc1ncc([N+](=O)[O-])n1CCOc1ccc(C(=O)/C=C/c2ccc(C(F)(F)F)cc2)cc1
inactive: HCT-15 colon 38.1% | HT29 colon 29.7% | SNB-75 CNS 60.1% | SNB-19 CNS 69.7% | U251 CNS 51.7% | PC-3 prostate 50.6% | SK-MEL-5 melanoma 78.4% | UACC-62 melanoma 67.5% | LOX IMVI melanoma 57.3% | SK-MEL-28 melanoma 88.2%

C/C=C\COc1cc(C)c(Cl)cc1Cl
inactive: HCT-15 colon 109% | HT29 colon 114% | SNB-75 CNS 88.9% | SNB-19 CNS 97.3% | U251 CNS 94.6% | PC-3 prostate 98.5% | SK-MEL-5 melanoma 99.6% | UACC-62 melanoma 100% | LOX IMVI melanoma 106% | SK-MEL-28 melanoma 104%

C/C(=N\NC(N)=S)C(C)(C)O
inactive: HCT-15 colon 101% | HT29 colon 61% | SNB-75 CNS 91.2% | SNB-19 CNS 106% | U251 CNS 88.1% | PC-3 prostate 90.1% | SK-MEL-5 melanoma 101% | UACC-62 melanoma 103% | LOX IMVI melanoma 95.1% | SK-MEL-28 melanoma 98.5%

Cc1cc(Nc2cccc(F)c2)nc(NCc2ccccc2)n1
active: PC-3 prostate 1.49%
inactive: HCT-15 colon 15.6% | HT29 colon 22.8% | SNB-75 CNS 50.5% | SNB-19 CNS 29.4% | U251 CNS 11.7% | SK-MEL-5 melanoma 33.9% | UACC-62 melanoma 16.7% | LOX IMVI melanoma 18.2% | SK-MEL-28 melanoma 43.9%

C=CCc1cc(Nc2c3ccc(Cl)cc3nc3ccc(OC)cc23)cc(CN(CC)CC)c1O
inactive: SNB-75 CNS 13% | SNB-19 CNS 20.6% | U251 CNS 12.5% | UACC-62 melanoma 19.1% | SK-MEL-28 melanoma 39.1%
active: HCT-15 colon 9.53% | HT29 colon 3.04% | PC-3 prostate 9.79% | SK-MEL-5 melanoma -92.7% | LOX IMVI melanoma -32.9%

Cc1ccc(C(=O)O)c(N)c1C
inactive: HCT-15 colon 99.7% | HT29 colon 101% | SNB-75 CNS 82.6% | SNB-19 CNS 107% | U251 CNS 100% | PC-3 prostate 94.6% | SK-MEL-5 melanoma 107% | UACC-62 melanoma 103% | LOX IMVI melanoma 93.8% | SK-MEL-28 melanoma 122%

Cc1ccccc1[P+](Cc1ccccc1)(c1ccccc1)c1ccccc1
inactive: HCT-15 colon 90.1% | SNB-19 CNS 24.7% | U251 CNS 12.1% | LOX IMVI melanoma 22.4% | SK-MEL-28 melanoma 27.3%
active: HT29 colon 7.47% | SNB-75 CNS 6.56% | PC-3 prostate 9.34% | SK-MEL-5 melanoma -14% | UACC-62 melanoma 0.358%

CCC(OC(=O)CC(C)C)c1ccccc1 (stereo not given)
inactive: HCT-15 colon 101% | HT29 colon 93.6% | SNB-75 CNS 91.1% | SNB-19 CNS 105% | U251 CNS 86.9% | PC-3 prostate 94.8% | SK-MEL-5 melanoma 100% | UACC-62 melanoma 102% | LOX IMVI melanoma 96.1% | SK-MEL-28 melanoma 106%

CC(C)OP(=O)(O)c1ncc(-c2ccc(C(F)(F)F)cc2)c(NC2CCCCCC2)n1
inactive: HCT-15 colon 95.4% | HT29 colon 47.5% | SNB-75 CNS 73% | SNB-19 CNS 71.3% | U251 CNS 30.4% | PC-3 prostate 24.2% | SK-MEL-5 melanoma 43% | UACC-62 melanoma 31.6% | LOX IMVI melanoma 64.6% | SK-MEL-28 melanoma 51.4%

C#Cc1ccc(-n2c(/C=C/c3cc(OC)c(OC)c(OC)c3)nc3ncccc3c2=O)cc1
inactive: HCT-15 colon 48.6% | HT29 colon 16% | SNB-75 CNS 34% | SNB-19 CNS 88.9% | U251 CNS 79.3% | PC-3 prostate 43.8% | UACC-62 melanoma 52.7% | LOX IMVI melanoma 56.9% | SK-MEL-28 melanoma 77.6%
active: SK-MEL-5 melanoma 9.66%

Fc1ccc(Nc2ccnc(N3CCN(c4ccnc5cc(Cl)ccc45)CC3)n2)cc1
inactive: HCT-15 colon 38.4% | HT29 colon 22.3% | SNB-75 CNS 74.2% | SNB-19 CNS 65.7% | U251 CNS 47% | PC-3 prostate 23% | SK-MEL-5 melanoma 26% | UACC-62 melanoma 45.3% | LOX IMVI melanoma 49.8% | SK-MEL-28 melanoma 81%
